Reference: the supplement of paper PMC10849652
The full data set covers some 8,800 targets. This sample favours those with a hit. About 0.5% of all pairs of compound and target were hits. Unmarked numbers belong to inactive results.

What was measured:
Experiment in all cases: log2 fold change, soluble protein after heating vs DMSO (PISA); higher = thermal stabilisation; K562 lysate, 10 uM; active = over 0.2 and 3.5 SD of the protein, either way, in both replicates (recomputed)
[1] = compound: Cc1cn(-c2cc(NC(=O)c3ccc(C)c(Nc4nccc(-c5cccnc5)n4)c3)cc(C(F)(F)F)c2)cn1 [nilotinib]
Outline: (§1)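 To prepare the extract, K562 pellets were dounce-homogenised in PBS pH 7.4 with 1 mM MgCl2, giving crude material at 1 mg/mL protein. This was treated with 10 μM compound for 30 min, then heated in aliquots for 3 min over 48°C-58°C before pooling and addition of NP-40 to 0.5% at 4°C. Centrifugation at 21,000xg for 90 min left soluble protein in the supernatant, which TMTpro 16plex LC-MS/MS quantified with equalised channel sums. Results are log-two fold changes in thermal stability compared with solvent controls, from duplicates.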

[2] = compound: Cc1nc(Nc2n[nH]c3c2CN(C(=O)N[C@H](CN(C)C)c2ccccc2)C3(C)C)c2sccc2n1
Outline: as §1

[3] = compound: Cc1ncc(-c2ccnc(Nc3ccc(S(C)(=O)=O)cc3)n2)n1C(C)C
Outline: as §1

[4] = compound: Cn1cc(CNCC2CCN(c3ncc(C(=O)NO)cn3)CC2)c2ccccc21 [quisinostat]
Outline: as §1

[5] = compound: Cn1cncc1[C@@](N)(c1ccc(Cl)cc1)c1ccc2c(c1)c(-c1cccc(Cl)c1)cc(=O)n2C [tipifarnib]
Outline: as §1

[6] = compound: NC(=O)Nc1cc(-c2cccc(F)c2)sc1C(=O)N[C@H]1CCCNC1
Outline: as §1

[7] = compound: NC(=O)c1cnc(N[C@@H]2CCCC[C@@H]2N)nc1Nc1cccc(-n2nccn2)c1
Outline: as §1

[8] = compound: NC1(c2ccc(-c3nc4ccn5c(=O)[nH]nc5c4cc3-c3ccccc3)cc2)CCC1
Outline: as §1

[9] = compound: O=C(CCCCCCC(=O)Nc1ccccc1)NO [vorinostat]
Outline: as §1

[10] = compound: O=C(O)c1ccc2c(c1)nc(Nc1cccc(Cl)c1)c1ccncc12 [silmitasertib]
Outline: as §1

[11] = compound: O=C1NC(=O)C(c2cnc3ccccn23)=C1c1cn2c3c(cc(F)cc13)CN(C(=O)N1CCCCC1)CC2
Outline: as §1

[12] = compound: Cc1nc(Nc2ncc(C(=O)Nc3c(C)cccc3Cl)s2)cc(N2CCN(CCO)CC2)n1 [dasatinib]
Outline: as §1

[13] = compound: Cn1cc(-c2ccc3c(c2)CCN3C(=O)Cc2cccc(C(F)(F)F)c2)c2c(N)ncnc21
Outline: as §1

[14] = compound: NCC(=O)Nc1ccc(-n2nc(C(F)(F)F)cc2-c2ccc3c(ccc4ccccc43)c2)cc1
Outline: as §1

[15] = compound: c1cn2cc(-c3ccc4cn[nH]c4c3)nc(Nc3ccc(N4CCOCC4)cc3)c2n1 [entospletinib]
Outline: as §1

Sequence of UniProt Q6ZRR7 (Q6ZRR7 whole entry, looked up): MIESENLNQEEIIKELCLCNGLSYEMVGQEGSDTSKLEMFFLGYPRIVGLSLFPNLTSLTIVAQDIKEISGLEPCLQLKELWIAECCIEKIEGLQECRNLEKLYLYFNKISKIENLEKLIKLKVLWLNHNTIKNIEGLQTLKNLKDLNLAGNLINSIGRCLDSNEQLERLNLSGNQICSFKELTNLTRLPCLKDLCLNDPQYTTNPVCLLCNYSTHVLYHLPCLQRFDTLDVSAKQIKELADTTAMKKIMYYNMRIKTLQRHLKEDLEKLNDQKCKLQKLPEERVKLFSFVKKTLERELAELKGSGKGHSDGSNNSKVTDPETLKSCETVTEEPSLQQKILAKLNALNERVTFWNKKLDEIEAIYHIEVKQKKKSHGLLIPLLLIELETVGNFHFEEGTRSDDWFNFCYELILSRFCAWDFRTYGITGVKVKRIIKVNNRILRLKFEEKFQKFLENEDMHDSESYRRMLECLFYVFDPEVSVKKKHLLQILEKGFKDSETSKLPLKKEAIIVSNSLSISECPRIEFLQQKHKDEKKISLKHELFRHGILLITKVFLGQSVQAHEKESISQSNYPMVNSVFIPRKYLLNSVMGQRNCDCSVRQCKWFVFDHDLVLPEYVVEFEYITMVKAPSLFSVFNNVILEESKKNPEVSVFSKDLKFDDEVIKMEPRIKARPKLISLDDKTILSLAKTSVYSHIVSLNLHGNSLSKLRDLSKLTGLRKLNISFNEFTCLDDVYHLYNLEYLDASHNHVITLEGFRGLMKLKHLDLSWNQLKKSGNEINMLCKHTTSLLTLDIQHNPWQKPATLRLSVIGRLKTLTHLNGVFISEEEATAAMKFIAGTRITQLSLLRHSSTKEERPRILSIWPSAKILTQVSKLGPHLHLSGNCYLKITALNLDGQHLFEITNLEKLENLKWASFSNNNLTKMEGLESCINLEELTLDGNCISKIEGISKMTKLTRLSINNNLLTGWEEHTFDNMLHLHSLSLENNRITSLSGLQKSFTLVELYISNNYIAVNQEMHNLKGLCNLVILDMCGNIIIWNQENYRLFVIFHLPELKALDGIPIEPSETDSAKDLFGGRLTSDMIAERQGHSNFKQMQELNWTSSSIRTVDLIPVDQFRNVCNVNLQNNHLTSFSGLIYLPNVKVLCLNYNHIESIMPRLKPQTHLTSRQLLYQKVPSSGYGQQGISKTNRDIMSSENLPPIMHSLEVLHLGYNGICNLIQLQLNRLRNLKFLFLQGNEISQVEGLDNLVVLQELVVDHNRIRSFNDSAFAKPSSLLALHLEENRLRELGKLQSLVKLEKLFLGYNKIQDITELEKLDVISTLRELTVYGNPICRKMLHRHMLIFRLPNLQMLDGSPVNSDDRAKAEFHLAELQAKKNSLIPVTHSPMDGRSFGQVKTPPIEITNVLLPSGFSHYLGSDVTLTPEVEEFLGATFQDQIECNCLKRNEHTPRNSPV
Sequence of UniProt O95819 (O95819 whole entry, looked up): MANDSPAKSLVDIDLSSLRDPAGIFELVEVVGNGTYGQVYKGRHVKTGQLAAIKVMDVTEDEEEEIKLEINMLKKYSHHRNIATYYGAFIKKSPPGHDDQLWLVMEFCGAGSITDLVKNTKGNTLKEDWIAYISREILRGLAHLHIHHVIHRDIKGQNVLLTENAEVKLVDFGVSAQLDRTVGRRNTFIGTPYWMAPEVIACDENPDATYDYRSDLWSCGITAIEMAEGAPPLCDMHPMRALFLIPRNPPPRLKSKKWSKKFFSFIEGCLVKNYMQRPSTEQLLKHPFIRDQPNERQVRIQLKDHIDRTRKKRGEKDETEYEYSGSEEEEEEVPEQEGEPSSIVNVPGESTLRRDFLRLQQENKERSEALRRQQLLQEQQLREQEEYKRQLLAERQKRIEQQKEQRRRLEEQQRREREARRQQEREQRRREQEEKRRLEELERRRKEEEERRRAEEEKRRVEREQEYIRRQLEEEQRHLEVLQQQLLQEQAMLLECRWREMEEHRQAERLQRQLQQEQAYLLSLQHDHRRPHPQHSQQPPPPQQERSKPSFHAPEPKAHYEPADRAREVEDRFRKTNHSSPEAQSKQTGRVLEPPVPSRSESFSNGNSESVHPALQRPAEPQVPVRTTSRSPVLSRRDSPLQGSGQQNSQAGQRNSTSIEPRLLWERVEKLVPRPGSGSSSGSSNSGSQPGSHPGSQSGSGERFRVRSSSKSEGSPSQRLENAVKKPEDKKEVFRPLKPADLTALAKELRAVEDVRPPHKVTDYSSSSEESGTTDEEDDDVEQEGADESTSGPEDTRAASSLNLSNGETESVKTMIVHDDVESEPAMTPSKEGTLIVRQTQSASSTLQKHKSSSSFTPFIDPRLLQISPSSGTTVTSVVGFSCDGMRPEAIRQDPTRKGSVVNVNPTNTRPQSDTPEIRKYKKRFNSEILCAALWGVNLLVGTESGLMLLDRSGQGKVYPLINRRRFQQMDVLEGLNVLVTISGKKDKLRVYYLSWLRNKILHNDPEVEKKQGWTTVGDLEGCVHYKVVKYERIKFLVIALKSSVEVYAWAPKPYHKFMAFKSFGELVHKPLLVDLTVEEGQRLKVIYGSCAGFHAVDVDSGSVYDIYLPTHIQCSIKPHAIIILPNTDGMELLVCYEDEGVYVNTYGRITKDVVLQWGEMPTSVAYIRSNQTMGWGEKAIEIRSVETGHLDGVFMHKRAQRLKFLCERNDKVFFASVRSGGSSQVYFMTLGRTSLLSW
Sequence of UniProt Q00987 (Q00987 whole entry, looked up): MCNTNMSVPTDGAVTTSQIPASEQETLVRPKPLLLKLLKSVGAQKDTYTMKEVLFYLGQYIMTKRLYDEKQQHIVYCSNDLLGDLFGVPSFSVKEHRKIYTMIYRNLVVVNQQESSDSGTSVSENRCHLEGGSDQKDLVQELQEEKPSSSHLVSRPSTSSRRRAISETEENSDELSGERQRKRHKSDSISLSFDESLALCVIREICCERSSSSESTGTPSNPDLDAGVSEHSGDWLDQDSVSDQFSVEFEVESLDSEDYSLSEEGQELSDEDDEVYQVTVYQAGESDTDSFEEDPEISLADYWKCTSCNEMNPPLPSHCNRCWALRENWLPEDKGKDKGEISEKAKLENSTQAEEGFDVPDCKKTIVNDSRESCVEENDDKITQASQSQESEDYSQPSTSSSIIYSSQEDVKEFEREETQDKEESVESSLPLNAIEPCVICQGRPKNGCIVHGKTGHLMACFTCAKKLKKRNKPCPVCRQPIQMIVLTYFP
Sequence of UniProt Q9BPZ7 (Q9BPZ7 whole entry, looked up): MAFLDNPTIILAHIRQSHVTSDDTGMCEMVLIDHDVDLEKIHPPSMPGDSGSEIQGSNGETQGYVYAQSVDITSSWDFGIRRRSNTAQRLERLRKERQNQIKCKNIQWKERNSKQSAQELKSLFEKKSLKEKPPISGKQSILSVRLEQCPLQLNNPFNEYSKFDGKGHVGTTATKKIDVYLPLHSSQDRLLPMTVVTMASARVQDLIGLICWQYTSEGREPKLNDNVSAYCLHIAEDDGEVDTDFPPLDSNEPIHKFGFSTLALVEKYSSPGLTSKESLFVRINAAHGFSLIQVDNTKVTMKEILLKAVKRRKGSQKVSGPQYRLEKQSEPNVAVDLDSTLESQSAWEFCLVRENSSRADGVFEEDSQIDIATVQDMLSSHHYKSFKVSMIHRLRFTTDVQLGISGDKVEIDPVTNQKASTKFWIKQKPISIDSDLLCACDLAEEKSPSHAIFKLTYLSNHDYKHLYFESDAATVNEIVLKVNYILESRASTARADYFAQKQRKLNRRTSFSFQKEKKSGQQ
Sequence of UniProt O95396 (O95396 whole entry, looked up): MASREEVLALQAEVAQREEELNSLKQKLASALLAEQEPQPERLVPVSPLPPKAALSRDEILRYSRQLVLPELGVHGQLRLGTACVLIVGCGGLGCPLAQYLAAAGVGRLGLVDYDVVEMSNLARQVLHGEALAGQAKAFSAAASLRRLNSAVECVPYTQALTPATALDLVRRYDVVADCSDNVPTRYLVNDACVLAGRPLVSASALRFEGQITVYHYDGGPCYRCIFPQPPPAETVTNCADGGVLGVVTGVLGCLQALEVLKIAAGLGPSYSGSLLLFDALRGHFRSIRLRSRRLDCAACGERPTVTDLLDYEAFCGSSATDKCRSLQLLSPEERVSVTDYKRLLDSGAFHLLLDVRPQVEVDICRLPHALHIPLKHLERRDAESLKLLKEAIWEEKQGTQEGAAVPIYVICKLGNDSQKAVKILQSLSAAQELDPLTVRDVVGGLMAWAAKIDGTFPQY
Sequence of UniProt P83369 (P83369 whole entry, looked up): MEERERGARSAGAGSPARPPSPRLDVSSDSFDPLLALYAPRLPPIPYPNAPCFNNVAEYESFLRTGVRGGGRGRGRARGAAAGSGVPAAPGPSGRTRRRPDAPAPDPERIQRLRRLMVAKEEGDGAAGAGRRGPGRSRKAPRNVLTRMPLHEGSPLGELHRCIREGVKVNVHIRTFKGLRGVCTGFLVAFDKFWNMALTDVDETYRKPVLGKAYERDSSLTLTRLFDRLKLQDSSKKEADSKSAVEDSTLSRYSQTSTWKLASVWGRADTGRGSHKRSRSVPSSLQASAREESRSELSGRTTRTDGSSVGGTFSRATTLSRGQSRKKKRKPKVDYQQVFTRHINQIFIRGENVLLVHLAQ
Sequence of UniProt Q5SRI9 (Q5SRI9 whole entry, looked up): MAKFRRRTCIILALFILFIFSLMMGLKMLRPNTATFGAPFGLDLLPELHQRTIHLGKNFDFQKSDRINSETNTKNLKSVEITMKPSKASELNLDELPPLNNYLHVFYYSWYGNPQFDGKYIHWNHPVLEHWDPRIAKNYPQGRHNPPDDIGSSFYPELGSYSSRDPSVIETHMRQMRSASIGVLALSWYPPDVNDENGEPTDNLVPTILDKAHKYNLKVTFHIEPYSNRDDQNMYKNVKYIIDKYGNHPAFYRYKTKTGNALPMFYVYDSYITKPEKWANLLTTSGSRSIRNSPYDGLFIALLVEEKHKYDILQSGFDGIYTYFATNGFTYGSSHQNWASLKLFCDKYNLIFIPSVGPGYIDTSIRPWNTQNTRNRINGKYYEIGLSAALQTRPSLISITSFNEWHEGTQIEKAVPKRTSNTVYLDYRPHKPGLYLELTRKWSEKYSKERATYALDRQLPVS

Target | log2 fold change [1] | log2 fold change [2] | log2 fold change [3] | log2 fold change [4] | log2 fold change [5] | log2 fold change [6] | log2 fold change [7] | log2 fold change [8] | log2 fold change [9] | log2 fold change [10] | log2 fold change [11] | log2 fold change [12] | log2 fold change [13] | log2 fold change [14] | log2 fold change [15]
MRPL22 (UniProt Q9NWU5) | 0.04 | 0.017 | 0.03 | 0.025 | -0.003 | -0.001 | -0.073 | 0.081 | -0.687 (active) | 0.001 | -0.007 |  |  |  | 
MARF1 (UniProt Q9Y4F3) | -0.064 | 0.024 | 0.031 | -0.053 | -0.062 | 0.088 |  | -0.035 | -0.471 (active) | 0.003 | -0.045 | -0.031 | -0.03 | 0.006 | 0.049
LRP1 (UniProt Q07954) |  |  |  | -0.936 (active) |  | 0.114 | 0.122 |  |  |  | 0.296 |  |  | 0.233 | -0.032
MBTPS1 (UniProt Q14703) |  |  |  | -0.053 |  | 0.026 |  | -0.045 | 0.116 | -0.023 | -0.044 | 0.106 | -0.101 | 0.17 | 0.094
MAPK12 (UniProt P53778) | 0.082 | 0.048 | 0.085 | 0.051 | -0.005 | -0.015 |  | -0.044 | 0.181 | -0.027 | -0.067 | -0.057 | 0.375 (active) | 0 | -0.027
KRAS isoform 2 (UniProt P01116) |  |  |  | 0.018 |  | 0.001 | -0.046 | 0.036 | 0.068 | -0.015 | -0.045 | -0.029 | -0.025 |  | -0.129
KLC1 isoform 10 (UniProt Q07866) |  |  |  |  |  |  |  | -0.159 | -0.144 | -0.165 |  |  |  |  | -0.171
MEGF8 (UniProt Q7Z7M0) |  |  |  | 0.047 |  | -0.073 |  | -0.073 | 0.05 | -0.062 | 0.02 | -0.059 | -0.003 |  | -0.048
KIF18B (UniProt Q86Y91) |  |  |  | -0.025 |  | 0.17 | 0.025 |  |  |  | -0.098 | 0.073 | 0.076 |  | -0.035
LRRIQ1 (UniProt Q96JM4) |  |  |  | -0.518 |  | 0.242 | 0.019 |  |  |  | 0.754 (active) |  |  | 0.056 | 
LRRC9 (UniProt Q6ZRR7) |  |  |  | -0.171 |  | -0.038 |  |  |  |  | -0.034 |  |  | 0.106 | 0.011
MOCS3 (UniProt O95396) | -0.008 | -0.054 | 0.056 | -0.219 | 0.045 | -0.054 |  | -0.03 | -0.458 (active) | -0.012 | 0.053 | -0.056 | -0.049 | 0.062 | 0.035
MAP4K4 isoform 6 (UniProt O95819) |  |  |  |  |  |  | 0.021 | 0.083 | -0.134 | 0.02 |  | -0.01 | 0.115 |  | 0.094
MRPL27 (UniProt Q9P0M9) | -0.112 | 0.027 | -0.039 | -0.012 | 0.015 | -0.006 | 0.072 | -0.064 | 0.087 | 0.106 | -0.008 | 0.089 | 0.091 |  | -0.027
LY6E (UniProt Q16553) | -0.141 | 0.031 | 0.056 |  | 0.033 |  | 0.08 |  |  |  |  |  |  | 0.165 | -0.013
MANEA (UniProt Q5SRI9) |  |  |  | 0.046 |  | 0.05 | 0.01 | -0.044 | 0.217 | -0.103 | -0.047 | -0.003 | 0.046 | 0 | 0.055
MAPKAP1 (UniProt Q9BPZ7) | 0.105 | -0.118 | 0.083 | -0.087 | -0.056 | 0.042 |  | -0.093 | -0.111 | 0.187 | -0.018 | -0.085 | -0.003 |  | -0.157
MAST2 (UniProt Q6P0Q8) |  |  |  | -0.024 |  | 0.047 | -0.005 | -0.036 | -0.166 | 0.055 | -0.013 | 0.049 | 0.044 | 0.062 | -0.189
MDM2 isoform 11 (UniProt Q00987) |  |  |  | -0.2 |  | -0.077 |  | -0.195 | -0.062 | 0 | -0.039 |  |  | -0.137 | 
MDM1 (UniProt Q8TC05) | -0.073 | -0.008 | -0.149 |  | 0.006 |  | -0.005 | 0.061 | 0.085 | 0.093 |  | 0.015 | 0.056 | 0.056 | -0.119
LSM11 (UniProt P83369) |  |  |  | -0.114 |  | 0.049 |  | -0.037 | -0.027 | 0.194 | 0.014 | 0.266 | -0.049 | 0.233 | -0.02
KMT2B (UniProt Q9UMN6) |  |  |  | 0.346 |  | -0.047 |  | 0.122 | 0.531 | -0.76 (active) | 0.211 | 0.013 | 0.108 |  | 0.116
MAP3K6 (UniProt O95382) | 0.122 | -0.023 | 0.006 |  | -0.011 |  |  |  |  |  |  |  |  | -0.088 | -0.043
KIF26A (UniProt Q9ULI4) | 0.035 | -0.013 | 0.01 | -0.092 | 0.226 | -0.078 |  | -0.091 | -0.178 | 0.068 | -0.016 | 0.003 | 0.014 | -0.01 | 0.057
MRC2 (UniProt Q9UBG0) | -0.001 | -0.055 | 0.26 | -0.056 | 0.083 | 0.144 |  | 0.068 | 0.346 | -0.051 | -0.171 | -0.201 | 0.073 |  | -0.055
MAPK3 (UniProt H0YEX6) | -0.522 | 0.646 | 0.12 |  | 0.097 |  |  |  |  |  |  |  |  |  | 
MEX3A (UniProt A1L020) | 0.026 | -0.069 | -0.137 |  | 0.211 |  |  |  |  |  |  | -0.029 | -0.084 | -0.106 | 
MAPK7 (UniProt Q13164) |  |  |  | -0.156 |  | -0.044 | 0.028 | 0.011 | -0.102 | 0 | -0.01 |  |  |  | 0.029
MRPL30 isoform 2 (UniProt Q8TCC3) | -0.048 | -0.066 | 0.047 | -0.13 | 0.052 | -0.007 | 0 | 0.039 | 0.041 | -0.023 | -0.012 | -0.038 | 0.03 |  | -0.046
